About 83,000 compounds went through this panel and 20% of them were active in at least one assay; those are over-represented in the sample as a whole.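 Testing used 96-well plates and a 48-hour single-concentration exposure. Example: -40 means 40% of the starting cells died.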 Unmarked numbers belong to inactive results. Calls of active or inactive are those of the source. The calls were made as follows: active = growth percent below 10; inactive = the rest.
Tests used:
Assay in all cases: NCI-60 one-dose screen, 48 h (100 = growth as untreated, 0 = no growth, -100 = all killed)
Conditions in all cases: 10 µM unless noted
SK-MEL-2 melanoma = tested on: SK-MEL-2 melanoma
EKVX NSCLC = tested on: EKVX NSCLC
SN12C renal = tested on: SN12C renal
UO-31 renal = tested on: UO-31 renal
TK-10 renal = tested on: TK-10 renal
ACHN renal = tested on: ACHN renal
CAKI-1 renal = tested on: CAKI-1 renal
A498 renal = tested on: A498 renal
CCRF-CEM leukemia = tested on: CCRF-CEM leukemia
MOLT-4 leukemia = tested on: MOLT-4 leukemia
SR leukemia = tested on: SR leukemia
RPMI-8226 leukemia = tested on: RPMI-8226 leukemia
OVCAR-8 ovarian = tested on: OVCAR-8 ovarian
OVCAR-5 ovarian = tested on: OVCAR-5 ovarian
OVCAR-4 ovarian = tested on: OVCAR-4 ovarian
SK-OV-3 ovarian = tested on: SK-OV-3 ovarian
IGROV1 ovarian = tested on: IGROV1 ovarian
OVCAR-3 ovarian = tested on: OVCAR-3 ovarian
HS 578T breast = tested on: HS 578T breast
NCI/ADR-RES ovarian = tested on: NCI/ADR-RES ovarian

| SMILES | growth (SK-MEL-2 melanoma) | growth (EKVX NSCLC) | growth (SN12C renal) | growth (UO-31 renal) | growth (TK-10 renal) | growth (ACHN renal) | growth (CAKI-1 renal) | growth (A498 renal) | growth (CCRF-CEM leukemia) | growth (MOLT-4 leukemia) | growth (SR leukemia) | growth (RPMI-8226 leukemia) | growth (OVCAR-8 ovarian) | growth (OVCAR-5 ovarian) | growth (OVCAR-4 ovarian) | growth (SK-OV-3 ovarian) | growth (IGROV1 ovarian) | growth (OVCAR-3 ovarian) | growth (HS 578T breast) | growth (NCI/ADR-RES ovarian) |
| --- | --- | --- | --- | --- | --- | --- | --- | --- | --- | --- | --- | --- | --- | --- | --- | --- | --- | --- | --- | --- |
| c1ccc(C2NCCNC2c2ccccc2)cc1 (stereo not given) | 98.7% | 103% | 102% | 80.9% | 110% | 108% | 97.6% | 80.6% | 104% | 99.7% | 98.1% | 108% | 101% | 99.3% | 116% | 113% | 102% | 113% | 104% | 109% |
| CCN(CC)CC(O)c1cc(-c2ccc(Cl)cc2)nc2cc(Cl)ccc12 (stereo not given) | 22.7% | 60.5% | 29.6% | 35.2% | 20.6% | 7.25% (active) | -16.5% (active) | 64.6% | 3.88% (active) | -18.3% (active) | -12.3% (active) | 34.4% | 38% | 14.2% | 53.3% | 60% | 10.3% | 56.8% | 40.6% | 29.8% |
| CCOC(=O)C1=NN(c2ccccc2)C(=O)/C1=C\N1C(=O)/C(=C/c2cccc(O)c2)SC1=S | 99.6% | 107% | 82.3% | 76% | 117% | 99.5% | 100% | 94.5% | 93% | 95.7% | 83.3% | 88.1% | 95.8% | 121% | 98.8% | 99.8% | 96% | 106% | 94% | 99.3% |
| O=C(c1ccccc1)c1cc2ccccc2oc1=O | 126% | 95.5% | 89.4% | 59.3% | 130% | 101% | 98.7% | 117% | 101% | 105% | 107% | 84.3% | 96.9% | 102% | 95.2% | 100% | 64.8% | 107% | 90.6% | 100% |
| CCN(CC)CCNc1ccc([N+](=O)[O-])c2sc3ccccc3c(=O)c12 | 21.6% | 23.1% | 28.5% | -10% (active) | 63.7% | 6.41% (active) | -0.017% (active) | 43.7% | 38% | 12.1% | 11.1% | 22.2% | 19.1% | 45% | 12% | 32.6% | -10.9% (active) | 36.7% | 20.4% | 32.8% |
| OC(Cc1cc(CC(O)(C(F)(F)F)C(F)(F)F)nc(CC(O)(C(F)(F)F)C(F)(F)F)c1)(C(F)(F)F)C(F)(F)F | -28.3% (active) | 16% | 4.86% (active) | 6.74% (active) | 22.1% | 0.867% (active) | 4.5% (active) | -18.8% (active) | 7.23% (active) | -8.17% (active) | 4.85% (active) | -7.53% (active) | 9.71% (active) | 16.1% | 6.38% (active) | -16.8% (active) | 20.4% | -3.61% (active) | 5.53% (active) | 3.76% (active) |
| Cc1ccccc1N=C(N)Nc1ccccc1C (tested in a mixture with another compound) | 85.7% | 85.3% | 82.8% | 71.1% | 67.8% | 77.9% | 52.9% | 96.8% | 9.64% (active) | 37.1% | 49.6% | 46.6% | 73.7% | 91.6% | 82.2% | 98.5% | 62.6% | 78.8% | 111% | 79.3% |
| O=C1C(=O)c2cccnc2-c2ncccc21 | -11.1% (active) | -49.7% (active) | -14.3% (active) | -71.3% (active) | -24% (active) | -69.4% (active) | -29.4% (active) | -39.4% (active) | -32.6% (active) | -45.1% (active) | -45.5% (active) | -29.7% (active) | -33% (active) | -57.6% (active) | -100% (active) | -32.8% (active) | -53.8% (active) | -100% (active) | -47.5% (active) | -96.3% (active) |
| OC(CSc1ccccc1)CN1CCN(c2ccc(Cl)cc2)CC1 (stereo not given) | 98.5% | 95.2% | 94.4% | 84.8% | 101% | 97.9% | 88.1% | 82.1% | 86% | 83% | 86.6% | 81.4% | 99.6% | 102% | 92.1% | 110% | 114% | 121% | 115% | 89.1% |
| C/C(=N/NC(N)=S)c1ccc(C)cc1 | 101% | 53.9% | 87.4% | 68.1% | 102% | 96.6% | 99.8% | 94.7% | 43.3% | 63.9% | 94.6% | 71.4% | 76.7% | 111% | 88% | 98.8% | 105% | 62.8% | 102% | 76% |
| CCNc1nnnn1CC | 122% | 94.5% | 93% | 108% | 106% | 110% | 99.4% | 83.8% | 103% | 116% | 108% | 107% | 113% | 115% | 110% | 109% | 115% | 109% | 102% | 110% |
| Cc1ccccc1NC(=O)Cc1csc2[n+]1C(=O)/C(=C/c1ccc([N+](=O)[O-])cc1)S2 | 108% | 92.8% | 99.6% | 71.8% | 117% | 90.4% | 93.4% | 75% | 99.1% | 88.2% | 79.7% | 91.2% | 97.9% | 98.4% | 83.6% | 90.1% | 103% | 97.8% | 98.6% | 100% |
| O=C1Nc2ccc(Br)cc2C1=O | 117% | 101% | 97% | 78.9% | 131% | 101% | 100% | 107% | 93.5% | 95.9% | 81.9% | 96.4% | 100% | 103% | 93.2% | 93.9% | 97.9% | 90.5% | 95.7% | 108% |
| CCc1cnc2ccccc2c1/C=C/c1ccc(N(C)C)cc1 | 30.3% | 62.4% | 52.3% | 44.6% | 57.1% | 60.3% | 51.6% | 34% | 32.9% | 33.9% | 4.96% (active) | 67.3% | 59.5% | 75% | 79.3% | 38.5% | 42% | 16.9% | 62.8% | 21.8% |
| N=C(N)Sc1cccc[n+]1[O-] | 59% | 47.7% | 101% | 36.1% | 86.2% | 48.6% | 79.5% | 81.7% | -8.85% (active) | 12.7% | 4.61% (active) | 7.12% (active) | 45.6% | 98.2% | 15.7% | 85.3% | 46.5% | 21.7% | 82.9% | 53.5% |
| O=S(=O)(O)c1cnccn1 | 102% | 97.4% | 103% | 93.4% | 94% | 104% | 92.3% | 118% | 112% | 101% | 110% | 104% | 107% | 96.6% | 113% | 89.6% | 105% | 103% | 112% | 102% |

Source: PubChem BioAssay (NCI)
